The supplement of paper PMC8387472
Counter-ions that a name gives are not always drawn. ± gives the standard deviation of the averaged measurements.

Tested on: mESC LDLR-Dup GFP reporter (SpCas9 MH-deletion repair)
Assay: fraction of GFP+ cells relative to DMSO control (fold change); higher = more MH-deletion repair to in-frame LDLR (or more editing)
Details: 2 µM; 7 days post-transfection

| SMILES | fraction of GFP+ cells |
| --- | --- |
| COc1cccc2c1c(O)c(C(=O)N(C)c1ccc(C(F)(F)F)cc1)c(=O)n2C [Tasquinimod] | 0.837 ± 0.12 |
| COc1cc2c(cc1O)CC[C@@H]1[C@@H]2CC[C@]2(C)[C@@H](O)CC[C@@H]12 [2-Methoxyestradiol (2-MeOE2)] | 0.441 ± 0.088 |
| CCn1cc(C(=O)O)c(=O)c2cc(F)c(N3CCNCC3)cc21 [Norfloxacin] | 1.01 ± 0.13 |
| Cc1cccc(Nc2cc(Cl)nc(SCC(=O)O)n2)c1C | 1.56 ± 0.58 |
| CCn1cc(C(=O)O)c(=O)c2ccc(C)nc21 [Nalidixic acid] | 1.08 ± 0.015 |
| COc1cc(Br)c(Nc2nc(-c3c(C)nc4ncccn34)cs2)c(Br)c1 | 0.111 ± 0.028 |
| O=C(O)C(Cc1ccccc1[N+](=O)[O-])=NNc1nc(-c2ccc(Cl)c(Cl)c2)cs1 (mixture of isomers) | 1.15 ± 0.48 |
| COc1cc(OCc2cccc(-c3ccccc3)c2C)cc(OC)c1CN1CCCC[C@H]1C(=O)O [pd-1/pd-l1 inhibitor 1] | 0.898 ± 0.35 |
| Nc1nc(F)nc2c1ncn2[C@@H]1O[C@H](CO)[C@@H](O)[C@@H]1O [Fludarabine] | 0.867 ± 0.35 |
| NC(=O)c1ccccn1 [Picolinamide] | 1.08 ± 0.046 |
| O=P(O)(O)C(O)(Cn1ccnc1)P(=O)(O)O [Zoledronic Acid Monohydrate] | 1.07 ± 0.25 |
| CN(C)/N=N/c1[nH]cnc1C(N)=O [Dacarbazine] | 1.01 ± 0.49 |
| CN1CCCC(n2nc(Cc3ccc(Cl)cc3)c3ccccc3c2=O)CC1 (centres undefined) [Azelastine HCl] | 0.868 ± 0.11 |
| Nc1cc(F)ccc1NC(=O)/C=C/c1cnn(C/C=C/c2ccccc2)c1 | 0.555 ± 0.17 |
| CC(NC(=O)c1ccccc1/N=C/c1c(O)ccc2ccccc12)c1ccccc1 (centres undefined) [Sirtinol] | 1.45 ± 0.24 |
| C[C@@H]1COCCN1c1cc(C2([S@](C)(=N)=O)CC2)nc(-c2cc[nH]c3nccc2-3)n1 | 0.429 ± 0.24 |
| CCN1C(=O)CNc2ncc(-c3ccc(-c4nc[nH]n4)nc3C)nc21 | 0.696 ± 0.12 |
| N#Cc1ccc(COC[C@H]2O[C@@H](n3c(NCc4ccc(Cl)c(Cl)c4)nc4c(N)ncnc43)[C@H](O)[C@@H]2O)cc1 | 1.89 ± 0.17 |
| COc1cccc2oc(-c3ccccc3)cc(=O)c12 [5-methoxyflavone] | 0.869 ± 0.26 |
| O=C(NCCS(=O)(=O)c1ccc(C(F)(F)F)cn1)c1ccc(Cl)cc1 | 1.39 ± 0.63 |

| SMILES | fraction of GFP+ cells |
| --- | --- |
| CCCCCCCCCC(=O)N[C@@H](Cc1c[nH]c2ccccc12)C(=O)N[C@H](CC(N)=O)C(=O)N[C@@H](CC(=O)O)C(=O)N[C@@H]1C(=O)NCC(=O)N[C@@H](CCCN)C(=O)N[C@@H](CC(=O)O)C(=O)N[C@H](C)C(=O)N[C@@H](CC(=O)O)C(=O)NCC(=O)N[C@H](CO)C(=O)N[C@@H]([C@H](C)CC(=O)O)C(=O)N[C@@H](CC(=O)c2ccccc2N)C(=O)O[C@@H]1C [Daptomycin] | 1.25 ± 0.27 |
| NC(=O)NO [Hydroxyurea] | 0.829 ± 0.24 |
| CN1CCN(Cc2ccc(NC(=O)Nc3ccc(Oc4ccnc(N)n4)cc3)cc2C(F)(F)F)CC1 | 0.335 ± 0.13 |
| O=C(CCCCCCNC(=O)c1cnc(N(c2ccccc2)c2ccccc2)nc1)NO [Ricolinostat (ACY-1215)] | 0.968 ± 0.11 |
| CC(=O)c1cc([N+](=O)[O-])c(Sc2ccc(F)cc2F)s1 | 0.785 ± 0.22 |
| O=NN(CCCl)C(=O)NC1CCCCC1 [Lomustine] | 1.11 ± 0.11 |
| CN(C)c1nc(N(C)C)nc(N(C)C)n1 [Altretamine] | 1.41 ± 0.41 |
| COc1ccc(CC(=O)Nc2nc3c(s2)CCc2ccccc2-3)cc1OC | 1.51 ± 0.37 |
| CCCCCCCCCCCCCC(=S)NCCCC[C@H](NC(=O)OCc1ccccc1)C(=O)Nc1ccccc1 [Thiomyristoyl] | 0.948 ± 0.9 |
| CC(C)=CCC[C@](C)(O)[C@H]1CC[C@]2(C)[C@@H]1[C@H](O)C[C@@H]1[C@@]3(C)CC[C@H](O)C(C)(C)[C@@H]3[C@@H](O)C[C@]12C [(20S)-Protopanaxatriol] | 1.02 ± 0.14 |
| CC1CCc2cc(F)cc3c(=O)c(C(=O)O)cn1c23 (centres undefined) [Flumequine] | 0.977 ± 0.12 |
| Cc1ccc(C)c(OCCCC(C)(C)C(=O)O)c1 [Gemfibrozil] | 1.46 ± 0.29 |
| O=c1c(O)c(-c2ccc(O)c(O)c2)oc2cc(O)ccc12 [Fisetin] | 1.39 ± 0.39 |
| O=C(Nc1ccccc1-c1cn2c(CN3CCNCC3)csc2n1)c1cnc2ccccc2n1 | 1.19 ± 0.68 |
| O=C(O)[C@]1(Cc2cccc(Nc3nccs3)n2)CC[C@@H](Oc2cccc(Cl)c2F)CC1 | 1.82 ± 0.2 |
| O=C(Nc1cccc(Cl)c1)Nc1ncc(CCNc2ncnc3ccsc23)s1 [SNS-314 Mesylate] | 0 |
| O=c1[nH]nc2c3c(cccc13)N=C(CN1Cc3ccccc3C1)N2 | 0.38 ± 0.041 |
| CN(C)CC(=O)Nc1ccc2[nH]c(=O)c3ccccc3c2c1 | 1.02 ± 0.06 |
| O=c1oc2c(O)c(O)cc3c(=O)oc4c(O)c(O)cc1c4c23 [Ellagic acid] | 0.913 ± 0.11 |
